GoLoco inh red = blocks human Gai1 binding to RGS12 GoLoco peptide, red readout | hit rate 0.44% among 230,000 | Potency, µM (doses to about 61.6 µM), for inactives: at the top dose activity, negative = inhibition, hits mostly inhibitors | Gai1:RGS12 GoLoco peptide FP, rhodamine, 10 min | P63096; active = well fitted inhibition curve with a large enough effect, not every such curve was filed as active; inactive = no such curve, though single readings can be large or run the other way; also: potency is read from the fitted curve at half-maximal effect; nearly all actives have a fitted effect of over 30% in size
Target sequence (P63096 whole entry, looked up): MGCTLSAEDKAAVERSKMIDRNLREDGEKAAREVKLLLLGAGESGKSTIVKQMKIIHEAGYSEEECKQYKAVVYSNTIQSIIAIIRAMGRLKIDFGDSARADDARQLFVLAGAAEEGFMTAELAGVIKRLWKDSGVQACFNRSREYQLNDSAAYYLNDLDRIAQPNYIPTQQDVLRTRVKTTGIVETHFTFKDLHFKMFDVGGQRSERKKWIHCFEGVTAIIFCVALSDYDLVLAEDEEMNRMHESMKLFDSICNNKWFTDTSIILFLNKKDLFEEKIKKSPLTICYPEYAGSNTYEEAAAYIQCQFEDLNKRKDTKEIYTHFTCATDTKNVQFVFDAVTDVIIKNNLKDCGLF
Sfp inh = inhibitors of Bacillus subtilis Sfp phosphopantetheinyl transferase. Q9F4F7. Biochemical Sfp PPTase activity, qHTS. Potency, µM, without a hit: largest response in the series, negative = inhibition, usual class: inhibitors. hit rate 3.5% among 310,000; active = well fitted curve in the direction sought with a large enough effect; inconclusive = small, poorly fitted or top-dose-only effect, or another doubt; inactive = no such curve, though single readings can be large; an effect the other way counts as inactive or inconclusive;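 also: the enzyme is Sfp with the accession as filed and its product quenches rhodamine fluorescence; potency is read from the fitted curve at half-maximal effect; 0% = enzyme reaction without inhibitor and -100% = no enzyme wells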
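Sfp 15 nM + cpd, 15 min RT; start w/ rhodamine-CoA 5 uM, BHQ-2-YbbR 12.5 uM (final); 50 mM Hepes pH 7.6, 10 mM MgCl2, 0.01% NP-40, 0.01% BSA; read 525/598 nm at 0 and 30 min.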
NPSR antagonist = blocks cAMP signaling of the human neuropeptide S receptor | hit rate 1% among 220,000 | Potency, µM (top dose mostly 38.3 µM), for inactives: at the highest dose activity change, negative = inhibition, most hits filed as inhibitors | CHO-NPSR cells, cAMP TR-FRET, antagonist mode | AID 1461; active = well fitted curve in the direction sought with a large enough effect; inconclusive = small, poorly fitted or top-dose-only effect, or another doubt; inactive = no such curve, though single readings can be large; an effect the other way counts as inactive or inconclusive; also: potency is read from the fitted curve at half-maximal effect; nearly all actives have a fitted effect of over 50% in size
ALDH1A1 block = ALDH1A1 (human) enzyme inhibition. Purified ALDH1A1, NADH fluorescence, propionaldehyde substrate. Potency, µM (series often up to 75.3 µM), without a hit: at the top dose activity, negative = inhibition, most hits filed as inhibitors. hit rate 7.3% among 220,000;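 also: potency is read from the fitted curve at half-maximal effect; plate controls were no enzyme wells and a reference inhibitor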
JMJD2E inh = inhibitors of human JMJD2E histone demethylase. B2RXH2. hit rate 1.6% among 230,000. JMJD2E catalytic domain, FDH-coupled NADH fluorescence (FDH is formaldehyde dehydrogenase). Potency, µM (highest dose often 57.1 µM), for inactives: top-dose activity change, negative = inhibition, hits mostly inhibitors;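 also: potency is read from the fitted curve at half-maximal effect; 0% = wells with enzyme and -100% = buffer wells without enzyme; nearly all actives have a fitted effect of over 50% in size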
Coupling enz = inhibits coupling enzyme system, counter-screen for aldolase hits | hit rate 0.67% among 290,000 | coupling enzyme system counterscreen, AmpLite Red fluorescence | activity change, negative = inhibition, % at 58.2 µM, hits read low | AID 2472; in the data active = activity change below about -30%
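Coupling enzymes only (glyceraldehyde-3-phosphate) + compound, at 57.5 uM final, 10 min RT; add substrate/coupling/AmpLite Red mix, 20 min RT; fluorescence ex 525/em 598 nm. Actives flag coupling-system interference.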
* = called active by the depositor; ? = inconclusive; . = no result given; [ ] = another dose, or the depositor's remark. The list is not random: actives were taken first. Their share in the collection is about 8.5%. Unless noted, calls follow the shape of the dose curve; as a rule, active = well fitted inhibition curve with a large enough effect (not every such curve was filed as active); inconclusive = small, poorly fitted or top-dose-only effect, or another doubt; inactive = no such curve, though single readings can be large or run the other way. Unless noted, % is scaled to controls: 0 for no effect and ±100 for the full control effect.

SMILES | GoLoco inh red | Sfp inh | NPSR antagonist | ALDH1A1 block | JMJD2E inh | Coupling enz
COC(=O)C(C)Sc1nc2ccsc2c(=O)n1Cc1ccccc1 (stereo not drawn) | . | 3.3% | . | . | . | 4.1
COC(=O)N1CC=CC1(C)C(=O)NCc1ccc(C)o1 (stereo not drawn) | -37.9% | ? | . | ? | -84.7% | -8.0
CCCCc1ccc(NC(=O)CN(C)CC(=O)Nc2ccccc2Cl)cc1 | . | 1.8% | . | . | . | -5.1
COCCN(CCOC)Cc1c(O)ccc2c1O/C(=C\c1ccc(C)o1)C2=O | . | 2.82µM* | . | . | . | -15.5
Cc1cccc(CCNC(=O)CN(C)S(=O)(=O)c2ccc3c(c2)c(=O)n(C)c(=O)n3C)c1 | 3.3% | -0.7% | -13.3%[46.1 µM] | -8.4% | -2.5% | 4.2
COC(=O)C1=C(C)N=c2s/c(=C/c3cccs3)c(=O)n2C1c1cccs1 (stereo not drawn) | 14.7% | 11.5% | -7.4%[46.1 µM] | 12.6% | 3.8% | 0.2
COc1ccccc1CNc1ncncc1-c1ccc(N(C)C)cc1 | -11.8% | -5.7% | . | ? | ? | 3.0
O=C(Cn1cnc([N+](=O)[O-])n1)N/N=C/c1cc(Cl)ccc1O | 4.6% | 21.2% | 6.3% | 7.8% | 22.4µM* | 0.6
Cc1ccc(C)c(S(=O)(=O)NCCN2CCOCC2)c1 | . | 8.5% | . | . | . | 3.7
S=C(NCc1ccco1)Nc1cc(-c2ccccc2)[nH]n1 | 9.3% | 1.2% | -27.5% | 1.12µM* | -20.4% | 4.2
c1ccc(-c2nn3c(Cn4nnc5ccccc54)nnc3s2)nc1 | -60.4% | 15.8µM* | -15.7%[46.1 µM] | 3.16µM* | ? | -0.1
Cc1ccc(CSC2=Nc3ccccc3C3=NC(CC(=O)NCc4ccco4)C(=O)N23)cc1 (stereo not drawn) | 23.6% | 35.5µM* | -22.4%[46.1 µM] | ? | ? | -13.5
CC1CCN(S(=O)(=O)c2ccc(Cl)cc2Br)CC1 | -15.0% | -6.7% | -9.4%[46.1 µM] | 7.1% | -2.8% | -1.7
C[C@H](NC(=O)[C@@H](N)Cc1ccc(O)cc1)C(=O)NCC(=O)N[C@H]1CSSC[C@@H](C(=O)O)NC(=O)[C@H](CO)NC(=O)[C@H]([C@@H](C)O)NC(=O)[C@H](Cc2ccccc2)NC(=O)[C@H]([C@@H](C)O)NC(=O)[C@H](CCCCN)NC(=O)[C@@H](Cc2c[nH]c3ccccc23)NC(=O)[C@H](Cc2ccccc2)NC(=O)[C@H](Cc2ccccc2)NC(=O)[C@H](CC(N)=O)NC(=O)[C@H](CCCCN)NC1=O | . | 2.1% | . | . | . | -0.4
CCn1c(/C=C2/C(=O)N(C)c3ccccc32)nc2ccccc2c1=O | -13.4% | -28.8% | -13.4%[46.1 µM] | 9.46µM* | ? | -4.1
CCN1C(=S)SC(=O)C1=C1C=C(C)N(Cc2ccco2)C(C)=C1 | 72.1% | 14.1µM* | ? | 2.51µM* | -27.9% | -13.9
CCN(CC)C(=O)COC(=O)c1cc(-c2ccco2)nc2ccccc12 | 37.6% | -7.9% | -41.7% | ? | ? | -2.8
COc1ccc(C2CC(=O)Oc3c(C(CCN4CCCC(C)C4)c4cc(OC)c(OC)c(OC)c4)c(OC)cc(OC)c32)cc1 (stereo not drawn) | . | -7.6% | . | . | . | 0.9
CCOc1ccc(NC(=O)COC(=O)c2c(OC)cccc2OC)cc1 | 60.0% | 1.9% | -6.3% | 28.2µM* | 7.4% | 2.4
Cc1cc(C(=O)COC(=O)CC2Sc3ccccc3NC2=O)c(C)n1-c1ccc(Br)cc1 (stereo not drawn) | 43.6% | -6.2% | -9.9% | 11.9µM* | 2.7% | -6.2
CN(C)c1ccc(CNCCC(Cc2ccccc2)c2ccco2)cc1 (stereo not drawn) | -9.1% | 44.7µM* | ? | . | -5.8% | 0.1
CN1CCN(c2ncc3nc(-c4ccc(Cl)cc4)c(=O)n(Cc4ccc(F)cc4)c3n2)CC1 | 4.5% | -19.8% | . | ? | . | 1.4
Cc1cc(=O)oc2cc(OCC(=O)NCCN3CCOCC3)ccc12 | . | 13.8% | . | . | . | .
COC(=O)c1cccc(NC(=S)Nc2cc(Cl)ccc2OC)c1 | 5.1% | 20µM* | 21.3% | ? | -0.7% | 0.1
CN(C)c1ccc(C2N(C(=O)N3CCOCC3)CCN2S(=O)(=O)c2ccccc2)cc1 (stereo not drawn) | 2.8% | 23.1% | -1.4%[46.1 µM] | 1µM* | -4.4% | -0.3
SMILES | GoLoco inh red | Sfp inh | NPSR antagonist | ALDH1A1 block | JMJD2E inh | Coupling enz
COc1cccc(-c2cn3nc4c(nc3n2)CCCC4)c1 | 62.1% | 79.4µM* | -9.3%[46.1 µM] | ? | 22.4µM* | -12.6
O=C1c2cc(S(=O)(=O)NCCO)ccc2-c2ccc(S(=O)(=O)NCCO)cc21 | 0.0% | 15.2% | 4.8% | 25.4% | 6.6% | 0.1
COc1ccccc1N1CCN(C(CNS(=O)(=O)c2cc(F)ccc2F)c2cccnc2)CC1 (stereo not drawn) | 21.3% | -5.6% | -4.6% | 20µM* | ? | 0.0
CCOC(=O)COn1c(=O)c(-c2cc3ccccc3o2)[n+]([O-])c2ccccc21 | -0.3% | 79.4µM* | 6.2%[46.1 µM] | -6.8% | -2.0% | -8.3
CCN1CCC2(CC1)N=C(c1ccc(F)cc1)C(=S)N2 | -21.0% | 22.4µM* | -11.7% | ? | ? | -1.3
Cc1onc(-c2ccccc2)c1C(=O)N(Cc1ccco1)Cc1cccs1 | -8.7% | 39.8µM* | ? | ? | -5.0% | -34.7*

Assay outcomes (PubChem)
